# According to PubChem BioAssay AID504339 (National Center for Advancing Translational Sciences (NCATS), 2011):
# The campaign covered roughly 390,000 compounds. About 17,000 (4.4%) were called active. Not shown: some 8% with an inconclusive outcome. This excerpt belongs to a sample that is enriched for actives. Unmarked numbers belong to inactive results. Calls come from the whole dose curve; as a rule, active = well fitted inhibition curve with a large enough effect; inconclusive = small, poorly fitted or top-dose-only effect; inactive = no such curve, though single readings can be large or run the other way.
# Biological target: Lysine-specific demethylase 4A (Homo sapiens) (UniProt O75164)
# Experiment: qHTS Assay for Inhibitors of JMJD2A-Tudor Domain; note: nearly all actives have a fitted effect of over 50% in size
# Conditions: AlphaScreen JMJD2A-Tudor / H3K4me3 peptide binding; series mostly up to 114 µM; activity change, negative = inhibition: at the top concentration
# Text: JMJD2A is a jumonji-domain-containing lysine demethylase that uses Fe(II) together with 2-OG to effect oxidative demethylation of histones. Methylation is one of many […] modification that affect epigenetic transcription. […] It is proposed that the functions of JmjD2A binding to the histones, is to maintain marks after they are installed and to spread the modifications by […], establishing a self-propagating cycle for rapid methylation over a large area of chromatin. […] Thus, small molecule targeting of the JMJD2A-tudor domain interaction with its target methylhistone mark is expected to enable sophisticated experiments probing the fine regulatory pathways leading to selective demethylation of a given methyllysine locus based on the methylation state of adjacent histone marks. A quantitative high throughput AlphaScreen has been developed to identify small molecule inhibitors based on a protocol published by NCGC and SGC [4].
# Although AlphaScreen has significant advantages with its utility in a variety of epigenetic target assays, the primary screening data provided in this deposition should be used with caution due to the prevalence of screening artifacts. The top compound concentration tested was high (>100uM) in this assay, which increases number of actives and potential artifacts. An AlphaScreen counterscreen is highly recommended to be run against any putative actives to eliminate non-specific artifacts. Alternatively, one can use other AlphaScreen assays in PubChem to filter out promiscuous hits.
# [1] Lee, J. et al. Distinct binding modes specify the recognition of methylated histone H3K4 and H4K20 by JMJD2A-tudor. Nat Struct Mol Biol. 15(1); 109-11. 2008. PMID: 18084306
# [2] Yasgar, et al. Compound Management for Quantitative High-Throughput Screening. JALA. 2008 Apr;13(2):79-89. PMID: 18496600
# [3] Inglese, et al. Quantitative high-throughput screening: a titration-based approach that efficiently identifies biological activities in large chemical libraries. Proc Natl Acad Sci. 1;103(31):11473-8. 2006. PMID: 16864780
# [4] Quinn et al. A homogeneous method for investigation of methyl-dependent protein-protein interactions in epigenetics. Nucleic Acids Res., 38(2):e11. 2010. PMID: […]
# [5] Baell,Holloway. New substructure filters for removal of pan assay interference compounds (PAINS) from screening libraries and for their exclusion in bioassays. J Med Chem. 53(7):2719-40. 2010. PMID: 20131845
# NIH Molecular Libraries Probe Production Network [MLPCN]
# NIH Chemical Genomics Center [NCGC]
# Structural Genomics Consortium (SGC)
# To each well of a 1,536w plate, 2ul of JMJD2A-Tudor (final 100nM) and 1ul biotinylated histone peptide methylated at Lys4 [b-H3(1-18)K4me3] (final 50nM) were added in 1x PBS buffer, pH 7.4, containing 0.01% Tween-20, using a nanoliter dispenser. Formation of a protein-peptide complex proceeded at room temperature for 30 min. A Kalypsys pin-tool transferred 23nl of library compound solution in DMSO to each well. Following a 30 min incubation of the protein-peptide complex with compounds at room temperature, a mixture of 40 µg/mL each streptavidin-coated donor and nickel chelate acceptor AlphaScreen beads (final 10 µg/mL) was added in a 1ul dispense for a final volume of 4ul, followed by a brief centrifugation (1000 rpm, 1 min). Plates were incubated protected from the light for 20 min at room temperature. Microplates were then read on an EnVision multilabel plate reader using the 1,536 plate HTS AlphaScreen aperture (excitation time 80 ms, measurement time 240 ms).
# % is set by controls: 0 for no effect and ±100 for the full control effect; potency is the fitted concentration of half-maximal effect.
# Chain of Lysine-specific demethylase 4A (Homo sapiens) (O75164 whole entry, looked up, the tested form may be a part): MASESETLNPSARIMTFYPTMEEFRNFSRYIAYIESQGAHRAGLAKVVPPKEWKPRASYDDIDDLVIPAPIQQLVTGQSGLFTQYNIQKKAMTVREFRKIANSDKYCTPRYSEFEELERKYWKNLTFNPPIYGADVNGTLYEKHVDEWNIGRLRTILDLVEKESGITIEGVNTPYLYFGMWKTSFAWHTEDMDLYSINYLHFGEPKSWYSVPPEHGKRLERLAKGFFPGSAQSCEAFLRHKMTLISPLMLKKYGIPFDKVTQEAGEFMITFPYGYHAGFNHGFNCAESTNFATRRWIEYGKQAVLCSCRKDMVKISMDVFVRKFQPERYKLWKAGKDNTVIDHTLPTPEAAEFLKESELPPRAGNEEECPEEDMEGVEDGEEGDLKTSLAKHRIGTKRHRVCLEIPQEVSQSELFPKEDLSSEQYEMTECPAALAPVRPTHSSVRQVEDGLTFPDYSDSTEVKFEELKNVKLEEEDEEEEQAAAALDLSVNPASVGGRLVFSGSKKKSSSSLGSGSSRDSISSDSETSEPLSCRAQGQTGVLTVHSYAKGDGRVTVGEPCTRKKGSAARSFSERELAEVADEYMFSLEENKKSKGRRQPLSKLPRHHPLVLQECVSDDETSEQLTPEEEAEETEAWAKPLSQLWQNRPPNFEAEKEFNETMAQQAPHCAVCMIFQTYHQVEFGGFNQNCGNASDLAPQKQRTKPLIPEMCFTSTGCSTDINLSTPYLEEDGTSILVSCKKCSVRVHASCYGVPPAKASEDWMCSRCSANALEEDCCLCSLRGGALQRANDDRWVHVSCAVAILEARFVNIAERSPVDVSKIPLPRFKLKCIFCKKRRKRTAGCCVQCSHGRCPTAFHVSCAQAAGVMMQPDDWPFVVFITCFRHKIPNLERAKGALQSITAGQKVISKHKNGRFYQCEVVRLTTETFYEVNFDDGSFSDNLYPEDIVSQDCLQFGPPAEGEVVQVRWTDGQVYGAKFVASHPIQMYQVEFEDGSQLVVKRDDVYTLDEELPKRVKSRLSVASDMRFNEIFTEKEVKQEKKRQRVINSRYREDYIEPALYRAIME
Structure (SMILES),"activity change, negative = inhibition",Potency
CCCC/S(C)=N/S(=O)(=O)c1ccc(C)cc1 (stereo not drawn),-1.74%,
COc1ccc(Cn2ccn(CC(=O)Nc3cc(C)ccc3C)c(=O)c2=O)cc1,-11.5%,
CCn1c2ccccc2c2nnc(N3CCN(c4cc(C)ccc4C)CC3)nc21,-12.2%,
O=C(c1cc2ccccc2s1)N1CCN(c2ccccn2)CC1,-5.3%,
Cc1ccc(C(=O)Nc2ccc(OCc3cc(=O)n4c5c(sc4n3)CCCC5)cc2)cc1,6.29%,
C=C(C)C(=O)Nc1cccc(C2=NOC3(C2)C[C@H](C(N)=O)N(C(=O)C(c2ccccc2)c2ccccc2)C3)c1 (stereo partly drawn),,11.2 µM (active)
COc1cc(CN(C(=O)c2ccccc2Br)c2ccccn2)cc(OC)c1OC,-2.98%,
Cc1ccc2[nH]cc(CCNC(=O)C3CCCCC3)c2c1,-6.31%,
O=C(c1ccc(S(=O)(=O)N2CCCC2)cc1)N1CCN(c2ccccc2F)CC1,0%,
CC(C)c1ccc(C2C(C#N)=C(N)Oc3c2oc(CO)cc3=O)cc1 (stereo not drawn),-13.8%,
C#CCOCCOCCOCCNc1nc(N2CCN(C(=O)Cn3cc(CCO)nn3)CC2)nc(N2CCN(C(=O)[C@H](CCCCN)n3cc(CCCC)nn3)CC2)n1,-18.8%,
CC(C)CCNc1nc(N2CCCC2)c2c(c1C#N)CCN(C)C2,,44.7 µM (active)
Cc1cccc(N2CCN(C(c3ccccc3)c3nnnn3CC3CCCO3)CC2)c1C (stereo not drawn),-8.9% [at 11.4 µM],
CCOc1ccccc1NC(=O)Cn1c(=O)n(Cc2ccco2)c(=O)c2sc3ccccc3c21,-20.5%,
O=C(c1ccc(Cl)cc1)c1ccc(OCC(O)CN2CCCCC2)cc1 (stereo not drawn),-4.4%,
Cc1ccc(/C=N\n2c(-c3ccccc3)n[nH]c2=S)s1,,50.1 µM (active)
CC(Sc1nnc(COc2ccccc2)n1-c1ccccc1)C(=O)O (stereo not drawn),-15.1%,
CC1=C(c2ccc(F)cc2)S(=O)(=O)N=C1N1CCC(C(=O)NCCc2ccccc2C)CC1,-17.7%,
COCCNC(=O)CSc1c(C)cnc2c1c(=O)n(C)c(=O)n2C,-4.22%,
Cc1cccnc1NC(=O)CSc1nnc(COc2ccc(C(C)C)cc2)n1C,-4.17%,
CC(C)(C)c1ccc(C(=O)N2CCC(c3nc(-c4ccc(S(=O)(=O)N5CCCC5)cc4)no3)CC2)cc1,-27.7%,
COc1cc(OC)c2c(C)cc(=O)oc2c1C(CCN1CCCCC1)c1ccc(N(C)C)cc1 (stereo not drawn),,39.8 µM (active)
COc1cc(Cl)ccc1Nc1ncc(C(=O)N2CCN(c3ccccc3OC)CC2)c2ccccc12,11.3%,
Cc1cc(C)cc(OC(C)C(=O)Nc2nc3c(s2)CCCC3)c1 (stereo not drawn),-28.1%,
CCCC(=O)N1CCN(c2nc3c(OC)ccc(C)c3s2)CC1,-6.17%,
Cc1ccc2nc(-c3ccc(C)c(NC(=O)Cc4ccccc4)c3)oc2c1,-4.58%,
O=C(Cc1ccc(Cl)cc1)NCC(c1cccs1)S(=O)(=O)c1ccc(Cl)cc1 (stereo not drawn),-13.3%,

Structure (SMILES),"activity change, negative = inhibition",Potency
COC(=O)c1ccc(/C=N/N2C(C)CCCC2C)cc1 (stereo not drawn),,63.1 µM (active)
CCc1n[nH]c(=S)n1/N=C/c1c[nH]c2ccc(Br)cc12,-20%,
O=C(c1ccc(C(F)(F)F)cc1)N1CCC(c2nc(-c3ccc(S(=O)(=O)N4CCCC4)cc3)no2)CC1,-23.6%,
COc1ccc2c(CNCCc3ccccc3C)c(C(=O)O)n(Cc3ccccc3C)c2c1,-8.42%,
O=S(=O)(NCCS(=O)(=O)N1CCN(c2ccccc2)CC1)c1ccc(Cl)cc1,-10.5%,
Cc1ccc2cccc(NC(=O)c3cccc4ccccc34)c2n1,29.1%,
O=S(=O)(NCC(c1ccco1)N1CCOCC1)c1cc(F)ccc1F (stereo not drawn),-8.77%,
O=C(NCc1ccc(F)cc1)c1ccc(Cn2c(SCc3ccc(F)cc3)nc3cccnc32)cc1,-4%,
Cc1ccc(-n2c(SCC(=O)Nc3cccc(F)c3)nc3c(oc4ccccc43)c2=O)cc1C,-10.9%,
CCOc1ccc(OCC)c(NC(=O)CN(C)S(=O)(=O)c2cccc3nsnc23)c1,,50.1 µM (active)
COc1cc(F)c(S(=O)(=O)N2CCCN(S(=O)(=O)c3ccc(N)cc3)CC2)c(F)c1,-14.3%,
Cc1cc(C(=O)N/N=C/c2cc([N+](=O)[O-])cc(C)c2O)n[nH]1,,44.7 µM (active)
CCN(CC)S(=O)(=O)c1ccc2c(c1)N(CC(=O)NCc1ccccc1)C(=O)CS2,5.09%,
O=C1c2cccc3cccc(c23)C(=O)N1CCCCCc1n[nH]c(=S)o1,,89.1 µM (active)
CCOC(=O)C1CCN(c2ccc(C(=O)O)cc2[N+](=O)[O-])CC1,-9.25%,
Cc1cc2nn(-c3ccc(Cl)cc3)nc2cc1NC(=O)C(C)C,-3.59%,
Cc1ccc(C(=O)NC2CCN(C#N)CC2)cc1,-11.6%,
CCOC(=O)Cc1csc(NC(=O)CSc2ccc(Br)cc2)n1,18.2%,
O=C(Nc1ccc(S(=O)(=O)Nc2ncccn2)cc1)C12CC3CC(CC(C3)C1)C2,-12.5%,
Cc1ccccc1NC(=O)CN1C(=O)C(C)(C)c2ccccc21,-7.74%,
COc1ccccc1N1CCN(c2nc(C)cc(=O)[nH]2)CC1,-3.79%,
COc1ccc(C(=O)Nc2nonc2-c2ccc(OC)c(OC)c2)cc1Cl,-15.1%,
CCN(CC)CCNC(=O)CN1N=C(c2ccc(OC)cc2)CCC1=O,4.49%,
C#CCOCCOCCOCCNc1nc(N2CCN(C(=O)CCCCCCCCCCNC(=O)[C@H]([C@@H](C)CC)n3cc(CCCCN=C(N)N)nn3)CC2)nc(N2CCN(C(=O)CCCCCCCCCCNC(=O)[C@H](CO)n3cc(CCCSC)nn3)CC2)n1,,20 µM (active)
CCOc1ccccc1NC(=O)CN1CCN(S(=O)(=O)c2ccc(Br)cc2)CC1,-5.5%,
COC(=O)c1cc(NC(=O)CN2CCN(C(C)=O)CC2)cc(C(=O)OC)c1,-0.37% [at 57.1 µM],
